RORg inh: ROR gamma (mouse) transcription inhibition. P51450. Drosophila S2 Gal4-RORgamma UAS-luciferase reporter, 20 h. Potency, µM (highest dose often 53.6 µM), for the others: at the highest dose activity change, negative = inhibition, hits mostly inhibitors. 310,000 tested, 5.4% active. AID 2551; further: potency means the concentration at half of the fitted maximal effect; on the % scale 0 is the no-effect control and ±100 the full control effect; nearly all actives have a fitted effect of over 60% in size
Target sequence (P51450 whole entry, looked up, the tested form may be a part): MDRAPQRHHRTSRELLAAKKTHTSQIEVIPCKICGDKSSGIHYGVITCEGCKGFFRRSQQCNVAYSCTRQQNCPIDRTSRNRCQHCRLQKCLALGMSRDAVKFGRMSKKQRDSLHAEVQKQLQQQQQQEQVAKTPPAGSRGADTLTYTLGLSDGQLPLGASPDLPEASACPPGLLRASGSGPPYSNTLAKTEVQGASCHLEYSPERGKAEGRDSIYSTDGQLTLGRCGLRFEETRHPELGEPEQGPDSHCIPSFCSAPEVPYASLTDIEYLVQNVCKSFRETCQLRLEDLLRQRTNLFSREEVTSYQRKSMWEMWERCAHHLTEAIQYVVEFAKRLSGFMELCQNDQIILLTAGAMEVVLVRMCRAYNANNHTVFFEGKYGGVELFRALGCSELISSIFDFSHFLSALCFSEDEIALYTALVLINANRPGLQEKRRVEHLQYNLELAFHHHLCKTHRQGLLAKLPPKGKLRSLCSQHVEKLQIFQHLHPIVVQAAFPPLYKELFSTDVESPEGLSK
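In this cell-based reporter format, copper sulfate (700 uM final) drives Gal4–ROR gamma fusion expression from a metallothionein promoter in Drosophila Schneider cells; compounds preincubated 1 hr, reporter read after 20 hr at ambient temperature.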
ERG-DNA inh: inhibitors of human ERG Ets domain-DNA interaction. fluorescence polarization, His-ERG Ets domain / labelled DNA. P11308. Potency, µM (top dose mostly 76.9 µM), without a hit: top-dose FP activity, negative = inhibition, usual class: inhibitors. AID 624246. 370,000 tested, 0.028% active; active means well fitted inhibition curve with a large enough effect in the polarisation, with a control signal flat; inconclusive means small, poorly fitted or top-dose-only effect, or effect the other way, or a change in a side signal; inactive means no such curve, though single readings can be large or run the other way; the % refers to the polarisation;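 further: polarization taken with two DNA probes labelled with fluorescein and Texas red; potency means the concentration at half of the fitted maximal effect; % of control where 0% means no effect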
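His-tagged ERG Ets domain (1 uM in the protein solution; 300mM KCl, 50mM Tris-HCl, 1mM EDTA, 1mM DTT, pH 7.5) received compound, then a probe mix of 5 nM fluorescein-DNA and 100nM Texas-615-DNA. Fluorescence polarization was read for both dyes.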
Giardia killer: Giardia lamblia killing | Giardia lamblia trophozoite viability | 340,000 tested, 0.15% active | activity change, % at 7.66 µM, hits read low; in the data active means activity change below about -80%; inconclusive means between about -30% and that limit;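 further: parasites exposed to compound for two days anaerobically before the ATP read; on the % scale 0 is the no-effect control and ±100 the full control effect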
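Giardia trophozoites, 100 cells per well, were exposed to compounds for 48 hrs at 37 deg C under anaerobic conditions; viability was then read as ATP content by bioluminescence after 15-30 min at room temperature.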
Integrin act MD: activates integrin-mediated alleviation for muscular dystrophy; alpha7betagal myoblasts, beta-gal FDG fluorescence, 48 h; Potency, µM (doses to about 38.3 µM), for the others: at the highest dose activation, usual class: activators; 350,000 tested, 0.064% active; AID 624291;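 further: potency means the concentration at half of the fitted maximal effect; 100% = response of the positive control SU9516; nearly all actives have a fitted effect of over 60% in size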
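alpha7betagal+/- myoblasts (passage 13, 250/well) treated 48 h at 37C with compounds at 1:260 dilution of DMSO stock. Lysed, then beta-galactosidase activity read as FDG fluorescence (ex 480/em 540) after 30 min, with pre-read for autofluorescence.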
Gal4-VP16 FLuc: inhibits Gal4-VP16 luciferase reporter, ROR gamma counter-screen. Drosophila S2 Gal4-VP16 UAS-luciferase, luminescence, 20 h. 310,000 tested, 3.5% active. Potency, µM (highest dose often 53.6 µM), for the others: at the highest dose activity, negative = inhibition, actives largely listed as inhibitors;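 further: Gal4-VP16 expression switched on by copper sulfate through the metallothionein promoter; potency means the concentration at half of the fitted maximal effect; on the % scale 0 is the no-effect control and ±100 the full control effect; nearly all actives have a fitted effect of over 50% in size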
Numbers without * were called inactive; [ ] = another dose, or the depositor's remark. This is one part of a sample in which hits are shown more often than they occur. Unless noted, the call rests on the fitted dose curve; in most records, active means well fitted curve in the direction sought with a large enough effect; inconclusive means small, poorly fitted or top-dose-only effect, or another doubt; inactive means no such curve, though single readings can be large; an effect the other way counts as inactive or inconclusive.

Screening Cc1cn2c(=O)c(S(=O)(=O)NCc3ccc(F)cc3)c(C)nc2s1 returned ERG-DNA inh 3.9%.
Screening O=C(CSc1ccccn1)N/N=C/c1ccccc1[N+](=O)[O-] returned RORg inh 18.2%, ERG-DNA inh 0.2%, Giardia killer -17.4, Integrin act MD -3.6% and Gal4-VP16 FLuc inconclusive.
COc1ccc(NC(=O)c2nc[nH]c2C(=O)NCc2ccccc2)cc1 was read as ERG-DNA inh -12.5%, Giardia killer -11.7 and Integrin act MD 17.9%.
Screening Cc1cc(C)c(C#N)c(SCc2cn3c(C)cccc3n2)n1 returned RORg inh 11.2µM*, ERG-DNA inh 5.9%, Giardia killer 4.1, Integrin act MD 5.1% and Gal4-VP16 FLuc inconclusive.
Screening O=c1c2ccccc2cnn1CCOc1ccccc1 returned RORg inh 4.47µM*, ERG-DNA inh 0.3%, Giardia killer -4.6, Integrin act MD 10.0% and Gal4-VP16 FLuc 3.98µM*.
Screening Cc1noc2ncnc(Sc3ccc(Cl)cc3)c12 returned RORg inh 7.08µM*, ERG-DNA inh 1.8%, Giardia killer 9.6, Integrin act MD -35.7% and Gal4-VP16 FLuc 6.31µM*.
For C/C=N\NC(=O)CNC(=O)CNC(=O)c1ccccc1 the results were RORg inh -27.1%, ERG-DNA inh 35.5µM*, Giardia killer -1.1, Integrin act MD -4.5% and Gal4-VP16 FLuc -5.0%.
`NC(=O)CC(NC(=O)c1ccccc1)c1ccc(N2CCN(c3ccc(F)cc3)CC2)c([N+](=O)[O-])c1` (stereo not drawn) gave RORg inh 12.9%, ERG-DNA inh -3.1%, Giardia killer 1.3, Integrin act MD -1.5% and Gal4-VP16 FLuc 22.4µM*.
For O=C(N/N=C/c1ccc([N+](=O)[O-])o1)C1CC1 the results were RORg inh 7.94µM*, ERG-DNA inh 63.1%, Giardia killer -85.4*, Integrin act MD -45.2% and Gal4-VP16 FLuc 3.6%.
CCNC(=S)N=Nc1c(O)n(Cc2ccc(Cl)cc2)c2ccccc12 was read as RORg inh 4.47µM*, ERG-DNA inh 9.8%, Giardia killer -3.4, Integrin act MD -24.2% and Gal4-VP16 FLuc inconclusive.
For CCOc1ccc(NC(=O)CN2CCN(CC(=O)c3ccc(OCC)cc3)CC2)cc1 the results were RORg inh 12.8%, ERG-DNA inh -1.8%, Giardia killer -4.4, Integrin act MD -10.4% and Gal4-VP16 FLuc inconclusive.
Screening COc1ccccc1CN=Cc1[nH]c2ccc(Br)c(Cl)c2c1O returned RORg inh -100.8%, ERG-DNA inh -13.8%, Giardia killer -13.1, Integrin act MD -44.3% and Gal4-VP16 FLuc 11.2µM*.
Screening O=C(NNC(=O)c1cc(S(=O)(=O)N2CCOCC2)c(Cl)cc1Cl)c1ccccc1F returned ERG-DNA inh 2.0%, Giardia killer -2.0 and Integrin act MD -7.1%.
`Cc1cc(NC(=O)COCc2cc(-c3ccc(F)cc3)on2)ccc1Br` gave ERG-DNA inh 2.6%.
`Fc1ccc(C2c3cccn3CCN2C(=S)Nc2cccc(Br)c2)cc1` (stereo not drawn) gave RORg inh 8.91µM*, ERG-DNA inh 12.3%, Giardia killer -3.6, Integrin act MD -19.5% and Gal4-VP16 FLuc inconclusive.
Screening COc1ccc2cc(/C(C)=N/NC(=O)C3CC3)ccc2c1 returned RORg inh -20.9%, ERG-DNA inh -1.6%, Giardia killer 1.8, Integrin act MD -17.6% and Gal4-VP16 FLuc -3.7%.
For Brc1ccc(CSc2nccn2-c2ccccc2)cc1 the results were RORg inh 14.1µM*, ERG-DNA inh 2.6%, Giardia killer 0.7, Integrin act MD 29.4% and Gal4-VP16 FLuc -1.0%.
`Cc1nn(-c2ccccc2)c(N2CCCC2)c1/C=N/NC(=S)Nc1ccc(F)cc1` gave ERG-DNA inh -10.3%, Giardia killer 8.6 and Integrin act MD 3.3%.
`COc1ccc(-n2nc(C#N)c(Cl)cc2=O)cc1` gave RORg inh 10µM*, ERG-DNA inh 0.9%, Giardia killer 13.5, Integrin act MD -60.4% and Gal4-VP16 FLuc 12.6µM*.
For COc1ccc(NC(=S)Nc2ccc(F)cc2)cc1 the results were RORg inh inconclusive, ERG-DNA inh 8.7%, Giardia killer 3.5, Integrin act MD 20.5% and Gal4-VP16 FLuc inconclusive.
COCCCN1CC(=O)N2Cc3[nH]c4ccccc4c3C[C@H]2C1=O was read as RORg inh -0.7%, ERG-DNA inh -8.6%, Giardia killer -8.0, Integrin act MD 7.6% and Gal4-VP16 FLuc -2.6%.
`Cc1ccn2cc(-c3ccc(O)c(O)c3)nc2c1` gave RORg inh -39.4%, ERG-DNA inh 8.9%, Giardia killer inconclusive, Integrin act MD -3.7% and Gal4-VP16 FLuc 12.6µM*.
For O=C(CSc1n[nH]c(-c2ccccn2)n1)Nc1cccc(Cl)c1 the results were RORg inh 1.78µM*, ERG-DNA inh 2.3%, Giardia killer -2.4, Integrin act MD -27.0% and Gal4-VP16 FLuc 2.82µM*.
Screening CN(Cc1ccccc1)C(=O)c1ncn2c1c(=O)[nH]c1cccnc12 returned Integrin act MD 9.8%.
CN[C@@H]1[C@H](O[C@@H]2O[C@H](C)[C@@](O)(CO)[C@H]2O[C@H]2[C@H](O)[C@H](O)[C@H](N=C(N)N)[C@@H](O)[C@@H]2N=C(N)N)O[C@@H](CO)[C@H](O)[C@H]1O was read as RORg inh -15.5% and Gal4-VP16 FLuc -0.5%.
Screening Cc1ccc(C)c(NC(=S)NNC(=O)c2ccc(Br)o2)c1 returned RORg inh inconclusive, ERG-DNA inh 9.1%, Giardia killer -6.1, Integrin act MD 0.7% and Gal4-VP16 FLuc -22.1%.
Screening CC(C)(C)NC(=S)NCC1CC1 returned RORg inh 7.08µM*, ERG-DNA inh 7.9%, Giardia killer -2.4, Integrin act MD -11.2% and Gal4-VP16 FLuc inconclusive.
For COc1ccc(-c2nnn(CC(=O)N(Cc3ccco3)C(C(=O)NCC3CCCO3)c3ccco3)n2)cc1 (stereo not drawn) the results were RORg inh 7.8%[10 µM], ERG-DNA inh -4.4%, Giardia killer -13.8, Integrin act MD 18.9% and Gal4-VP16 FLuc 4.0%.
For CC(C)n1c(SCC(=O)NCc2ccco2)nnc1C1CC1 the results were RORg inh 6.1%, ERG-DNA inh -7.5%, Giardia killer -23.5, Integrin act MD -12.1% and Gal4-VP16 FLuc -4.7%.
`N#Cc1ccc(C(=O)CN2CCN(c3ccccc3)CC2)cc1` gave RORg inh -0.9%, ERG-DNA inh -3.1%, Giardia killer -0.1, Integrin act MD -19.4% and Gal4-VP16 FLuc 8.4%.

Compound activity (PubChem BioAssay)
